“And” between values parts separate entries of the source, which are not always exact repeats. Equal entries are not always repeated. In all, about 5,500 compounds went through this assay and about 2,000 (36%) were called active. Another 18% or so got no clear call; they are omitted. Cut-off read from the data, not from the text of the source: active = normalized growth mostly below about 0.91 (no sharp cut-off); inconclusive = no clear call, values can overlap the other calls; inactive = mostly above about 0.92. This is one part of the list.
Test: chemical genetic growth profiling, strain panel (AID 1159580);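 note: tested at 20 µM; growth read once vehicle control cultures reached saturation at 30 °C; 1 = growth at the plate median or of vehicle wells; lower values mean less growth of the strain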
Conditions: S. cerevisiae deletion strains, growth OD

Measured: normalized growth

O=C1CCCN1CC#CCN1CCCC1
inactive: locus YAL013W, strain DEP1, active compounds read low 1.02 and 1.01 | locus YAL021C, strain ccr4, active compounds read low 1.01 | locus YAL026C, strain drs2, active compounds read low 1.03 | locus YAL030W, strain snc1, active compounds read low 1.02 | locus YAL040C, strain CLN3, active compounds read low 1.01 | locus YBL061C, strain skt5, active compounds read low 1.02 | locus YBR009C, strain hhf1, active compounds read low 1.01 | locus YBR021W, strain FUR4, active compounds read low 0.985 and 1.01 | locus YBR023C, strain chs3, active compounds read low 1.02 | locus YBR171W, strain sec66, active compounds read low 1.02 | locus YBR229C, strain ROT2, active compounds read low 1 and 1.01 | locus YBR231C, strain swc5, active compounds read low 1.03 | locus YBR279W, strain paf1, active compounds read low 1.01 | locus YCL011C, strain gbp2, active compounds read low 1.02 | locus YCL016C, strain dcc1, active compounds read low 1.02 | locus YCL029C, strain bik1, active compounds read low 1.01 and 1.02 | locus YCL061C, strain MRC1 (second series), active compounds read low 1 | locus YCL069W, strain vba3, active compounds read low 1.02 | locus YCR088W, strain abp1, active compounds read low 1.03 | locus YDL005C, strain med2, active compounds read low 1.03 | locus YDL035C, strain GPR1, active compounds read low 1 and 1.03 | locus YDL040C, strain nat1, active compounds read low 1.01 | locus YDL074C, strain BRE1, active compounds read low 0.994 and 1.02 | locus YDL101C, strain DUN1, active compounds read low 0.997 and 1.01 | locus YDL134C, strain PPH21, active compounds read low 1.01 | locus YDL185W, strain tfp1, active compounds read low 1.03 and 1.01 | locus YDL192W, strain arf1, active compounds read low 1.01 and 1.02 | locus YDR001C, strain nth1, active compounds read low 1.02 | locus YDR069C, strain doa4, active compounds read low 1.03 | locus YDR101C, strain arx1, active compounds read low 0.979 and 1.01 | locus YDR137W, strain rgp1, active compounds read low 1.03 | locus YDR150W, strain NUM1, active compounds read low 1.01 and 1 and 1.02 | locus YDR159W, strain sac3, active compounds read low 0.999 | locus YDR162C, strain NBP2, active compounds read low 1.02 and 1.01 | locus YDR195W, strain ref2 1.02 | locus YDR297W, strain sur2, active compounds read low 1.02 | locus YDR318W, strain mcm21, active compounds read low 1.01 and 1.02 | locus YDR334W, strain swr1, active compounds read low 1.02 | locus YDR335W, strain msn5, active compounds read low 1.02 | locus YDR363W, strain ESC2, active compounds read low 1.01 | locus YDR388W, active compounds read low 1.01 | locus YDR392W, strain spt3, active compounds read low 1.01 | locus YDR502C, strain sam2, active compounds read low 1.02 and 1.01 | locus YEL003W, strain gim4, active compounds read low 1.02 | locus YEL037C, strain rad23, active compounds read low 1.02 | locus YEL061C, strain CIN8 (second series), active compounds read low 1.02 | locus YEL061C, strain CIN8, active compounds read low 1 | locus YER002W, strain NOP16, active compounds read low 0.985 | locus YER015W, strain faa2, active compounds read low 1.02 | locus YER016W, strain bim1, active compounds read low 1.01 | locus YER110C, active compounds read low 1.02 | locus YER111C, strain swi4, active compounds read low 1.03 | locus YER155C, strain BEM2 (second series), active compounds read low 1.03 | locus YER155C, strain BEM2, active compounds read low 0.994 and 1.01 | locus YER167W, strain BCK2, active compounds read low 1 and 1.02 | locus YFR010W, strain ubp6, active compounds read low 1.03 | locus YGL078C, strain dbp3, active compounds read low 1.02 and 0.999 | locus YGL086W, strain mad1, active compounds read low 0.999 and 1.03 | locus YGL167C, strain pmr1, active compounds read low 1.01 | locus YGL173C, strain kem1, active compounds read low 1.01 | locus YGL227W, strain vid30, active compounds read low 1.02 | locus YGL240W, strain doc1, active compounds read low 1.02 | locus YGL248W, strain PDE1, active compounds read low 1.02 and 1.01 | locus YGL253W, strain hxk2, active compounds read low 1.02 | locus YGR078C, strain PAC10, active compounds read low 1 and 0.996 and 1.01 | locus YGR135W, strain pre9, active compounds read low 1.04 and 0.991 | locus YGR229C, strain SMI1, active compounds read low 1 | locus YGR252W, strain gcn5, active compounds read low 1.1 and 1.03 | locus YHR013C, strain ard1, active compounds read low 1.04 | locus YHR027C, strain rpn1, active compounds read low 1.02 | locus YHR030C, strain SLT2, active compounds read low 1.01 and 1.02 | locus YHR079C, strain IRE1 (second series), active compounds read low 1.01 and 1.02 | locus YHR079C, strain IRE1, active compounds read low 1.02 | locus YHR094C, strain hxt1, active compounds read low 1.01 | locus YHR129C, strain ARP1, active compounds read low 1 | locus YHR142W, strain chs7, active compounds read low 1.05 | locus YHR200W, strain rpn10, active compounds read low 1.01 and 1.02 | locus YIL066C, strain RNR3, active compounds read low 1.02 and 1.03 | locus YIL073C, strain SPO22, active compounds read low 1.06 and 1.1 | locus YIL125W, strain kgd1, active compounds read low 1 and 1.01 | locus YIR030C, strain dcg1, active compounds read low 1.01 and 1.02 | locus YJL092W, strain hpr5, active compounds read low 1.01 | locus YJL095W, strain BCK1 (second series), active compounds read low 1.02 | locus YJL095W, strain BCK1, active compounds read low 1 and 1.03 and 0.996 | locus YJL115W, strain asf1, active compounds read low 1.04 | locus YJL129C, strain trk1, active compounds read low 1.04 | locus YJL134W, strain LCB3, active compounds read low 1.01 | locus YJL154C, strain vps35, active compounds read low 1.01 | locus YJL164C, strain tpk1, active compounds read low 1.02 | locus YJL166W, strain qcr8, active compounds read low 1.02 | locus YJL168C, strain set2, active compounds read low 1 and 1.02 | locus YJL187C, strain SWE1 (second series), active compounds read low 0.999 and 1 | locus YJL187C, strain SWE1, active compounds read low 1.02 | locus YJR043C, strain POL32, active compounds read low 1 and 1.02 | locus YJR066W, strain TOR1, active compounds read low 0.971
